Data taken from PubChem BioAssay AID1159580 (chemical genetic matrix, 2015).
Several values for one entry are separate records, joined by “and”; a condition that tells them apart may be missing. Equal entries are not always repeated. The whole screen tested about 5,500 compounds, of which about 2,000 (36%) were called active. Inconclusive results (about 18%) are left out. Some of the results follow. A number with no mark means an inactive call. Rule as the data show it: active = normalized growth mostly below about 0.91 (no sharp cut-off); inconclusive = no clear call, values can overlap the other calls; inactive = mostly above about 0.92.

Test: chemical genetic growth profiling, strain panel (AID 1159580);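 also: tested at 20 µM; growth read once vehicle control cultures reached saturation at 30 °C; 1 = growth at the plate median or of vehicle wells; lower values mean less growth of the strain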
Details: S. cerevisiae deletion strains, growth OD

Work on COC(=O)NC(=S)Nc1ccccc1NC(=S)NC(=O)OC yielded a normalized growth (locus YAL013W, strain DEP1, active compounds read low) of 1, a normalized growth (locus YAL021C, strain ccr4, active compounds read low) of 0.92 and a normalized growth (locus YAL026C, strain drs2, active compounds read low) of 0.975. It also gave a normalized growth (locus YAL030W, strain snc1, active compounds read low) of 0.986, a normalized growth (locus YBL061C, strain skt5, active compounds read low) of 0.99 and a normalized growth (locus YBR009C, strain hhf1, active compounds read low) of 0.973. It also gave a normalized growth (locus YBR021W, strain FUR4, active compounds read low) of 1.02, a normalized growth (locus YBR023C, strain chs3, active compounds read low) of 0.966 and a normalized growth (locus YBR171W, strain sec66, active compounds read low) of 0.974. The normalized growth (locus YBR229C, strain ROT2, active compounds read low) was 1, the normalized growth (locus YBR231C, strain swc5, active compounds read low) was 1 and the normalized growth (locus YBR279W, strain paf1, active compounds read low) was 0.983. It also gave a normalized growth (locus YCL011C, strain gbp2, active compounds read low) of 0.978, a normalized growth (locus YCL016C, strain dcc1, active compounds read low) of 0.974 and a normalized growth (locus YCL029C, strain bik1, active compounds read low) of 1.03. The normalized growth (locus YCL069W, strain vba3, active compounds read low) was 0.978, the normalized growth (locus YCR088W, strain abp1, active compounds read low) was 0.975 and the normalized growth (locus YDL005C, strain med2, active compounds read low) was 0.963. The normalized growth (locus YDL035C, strain GPR1, active compounds read low) was 0.992, the normalized growth (locus YDL040C, strain nat1, active compounds read low) was 0.973 and the normalized growth (locus YDL074C, strain BRE1, active compounds read low) was 1.03. It also gave a normalized growth (locus YDL101C, strain DUN1, active compounds read low) of 1.02, a normalized growth (locus YDL134C, strain PPH21, active compounds read low) of 1 and a normalized growth (locus YDL185W, strain tfp1, active compounds read low) of 1. The normalized growth (locus YDL192W, strain arf1, active compounds read low) was 1.01, the normalized growth (locus YDR001C, strain nth1, active compounds read low) was 0.976 and the normalized growth (locus YDR069C, strain doa4, active compounds read low) was 0.909. It also gave a normalized growth (locus YDR101C, strain arx1, active compounds read low) of 1.01, a normalized growth (locus YDR137W, strain rgp1, active compounds read low) of 0.945 and a normalized growth (locus YDR150W, strain NUM1, active compounds read low) of 0.996. It also gave a normalized growth (locus YDR159W, strain sac3, active compounds read low) of 0.969, a normalized growth (locus YDR162C, strain NBP2, active compounds read low) of 1.01 and a normalized growth (locus YDR195W, strain ref2) of 1.04. For the same compound, the normalized growth (locus YDR297W, strain sur2, active compounds read low) was 0.984, the normalized growth (locus YDR318W, strain mcm21, active compounds read low) was 1.02 and the normalized growth (locus YDR334W, strain swr1, active compounds read low) was 0.972. For the same compound, the normalized growth (locus YDR335W, strain msn5, active compounds read low) was 0.97, the normalized growth (locus YDR388W, active compounds read low) was 1.02 and the normalized growth (locus YDR392W, strain spt3, active compounds read low) was 0.724 (active). The normalized growth (locus YDR502C, strain sam2, active compounds read low) was 0.993, the normalized growth (locus YEL003W, strain gim4, active compounds read low) was 0.959 and the normalized growth (locus YEL037C, strain rad23, active compounds read low) was 0.973. It also gave a normalized growth (locus YEL061C, strain CIN8 (second series), active compounds read low) of 0.979, a normalized growth (locus YEL061C, strain CIN8, active compounds read low) of 0.996 and a normalized growth (locus YER015W, strain faa2, active compounds read low) of 0.981. It also gave a normalized growth (locus YER016W, strain bim1, active compounds read low) of 0.963, a normalized growth (locus YER110C, active compounds read low) of 1.02 and a normalized growth (locus YER111C, strain swi4, active compounds read low) of 0.958. The normalized growth (locus YER155C, strain BEM2 (second series), active compounds read low) was 0.753 (active), the normalized growth (locus YER155C, strain BEM2, active compounds read low) was 1.01 and the normalized growth (locus YER167W, strain BCK2, active compounds read low) was 0.977. The normalized growth (locus YFR010W, strain ubp6, active compounds read low) was 0.984, the normalized growth (locus YGL078C, strain dbp3, active compounds read low) was 0.982 and the normalized growth (locus YGL086W, strain mad1, active compounds read low) was 0.997. The normalized growth (locus YGL167C, strain pmr1, active compounds read low) was 0.976, the normalized growth (locus YGL173C, strain kem1, active compounds read low) was 0.985 and the normalized growth (locus YGL227W, strain vid30, active compounds read low) was 0.977. For the same compound, the normalized growth (locus YGL240W, strain doc1, active compounds read low) was 0.972, the normalized growth (locus YGL248W, strain PDE1, active compounds read low) was 1.01 and the normalized growth (locus YGL253W, strain hxk2, active compounds read low) was 1. For the same compound, the normalized growth (locus YGR078C, strain PAC10, active compounds read low) was 0.996, the normalized growth (locus YGR135W, strain pre9, active compounds read low) was 1 and the normalized growth (locus YGR229C, strain SMI1, active compounds read low) was 0.986. For the same compound, the normalized growth (locus YGR252W, strain gcn5, active compounds read low) was 0.981, the normalized growth (locus YHR013C, strain ard1, active compounds read low) was 0.886 and the normalized growth (locus YHR027C, strain rpn1, active compounds read low) was 0.985. For the same compound, the normalized growth (locus YHR030C, strain SLT2, active compounds read low) was 0.997 and 0.983, the normalized growth (locus YHR079C, strain IRE1 (second series), active compounds read low) was 1.02 and the normalized growth (locus YHR079C, strain IRE1, active compounds read low) was 0.938. It also gave a normalized growth (locus YHR094C, strain hxt1, active compounds read low) of 1.01, a normalized growth (locus YHR129C, strain ARP1, active compounds read low) of 1.01 and a normalized growth (locus YHR142W, strain chs7, active compounds read low) of 0.943. The normalized growth (locus YHR200W, strain rpn10, active compounds read low) was 1.01, the normalized growth (locus YIL066C, strain RNR3, active compounds read low) was 1.01 and the normalized growth (locus YIL073C, strain SPO22, active compounds read low) was 0.999. It also gave a normalized growth (locus YIL125W, strain kgd1, active compounds read low) of 0.998, a normalized growth (locus YIR030C, strain dcg1, active compounds read low) of 1.02 and a normalized growth (locus YJL092W, strain hpr5, active compounds read low) of 0.977. The normalized growth (locus YJL095W, strain BCK1 (second series), active compounds read low) was 0.978, the normalized growth (locus YJL095W, strain BCK1, active compounds read low) was 1.04 and 0.967 and the normalized growth (locus YJL115W, strain asf1, active compounds read low) was 0.966. For the same compound, the normalized growth (locus YJL129C, strain trk1, active compounds read low) was 0.939, the normalized growth (locus YJL134W, strain LCB3, active compounds read low) was 1 and the normalized growth (locus YJL154C, strain vps35, active compounds read low) was 0.963. For the same compound, the normalized growth (locus YJL164C, strain tpk1, active compounds read low) was 0.965, the normalized growth (locus YJL166W, strain qcr8, active compounds read low) was 0.979 and the normalized growth (locus YJL168C, strain set2, active compounds read low) was 1.02. For the same compound, the normalized growth (locus YJL187C, strain SWE1 (second series), active compounds read low) was 1.04, the normalized growth (locus YJL187C, strain SWE1, active compounds read low) was 0.986 and the normalized growth (locus YJR043C, strain POL32, active compounds read low) was 1.04. It also gave a normalized growth (locus YJR066W, strain TOR1, active compounds read low) of 0.87.
